Source: ChEMBL document CHEMBL3988442, “University of Dundee, Small-Polar-MMV Screening Library” (2021)
About 13,000 (27%) of roughly 48,000 compounds showed an effect of 50% or more. This is one part of the list.

Tested on: Wolbachia pipientis
Assay: Anti-Wolbachia Cell-Based Screen
Type: functional
Design: scale not given: in the data most compounds retested in dose-response had high values
Settings: 5 µM

Structure (SMILES) | Percent Effect [%]
Cc1ccc(CN2C[C@@H](C(=O)O)[C@H](c3ccccn3)C2)o1 | 12.21
COc1cccc(C(=O)N2C[C@@H](C(=O)O)[C@H](c3ccccc3C)C2)c1 | -3.21
Cc1nnc(CN(C)S(=O)(=O)c2ccc(Br)cc2Cl)n1C | 5.813
CCN1CCCC1CN(Cc1ccoc1)CC1CCN(CCOC)CC1 (stereo not given) | 3.887
Cc1c(CNCCCOc2cccnc2)c2ccccc2n1CC(N)=O | -2.741
Cc1nc(N(C)CCN(C)C)c2cnn(C)c2n1 | -4.82
Cc1nn(C)c(C)c1C1CCCN1C(=O)CCCn1cccn1 (stereo not given) | 12.2
CC(C)c1noc(CC[C@@H]2CCCN3CCCC[C@H]23)n1 | 17.3
CN1CCC(CNC(=O)c2cccc(NC(N)=O)c2)c2ccccc21 (stereo not given) | -10.01
COc1ccc(C2=CCN(C(=O)C3CCCN(C(C)=O)C3)CC2)cc1 (stereo not given) | 109.7
Cc1nn(C)c2nc(NC(C)c3n[nH]c(=O)[nH]3)sc12 (stereo not given) | 96.4
O=c1oc(-c2ccc(F)cc2)nn1CC1CCCCO1 (stereo not given) | -16.49
CC(C)c1nnc(N2C[C@@H]3CC[C@H](C2)N(CC2CCC2)C3)s1 | 78.31
COc1coc(CN2CCCC(CCc3ccc(F)cc3)C2)cc1=O (stereo not given) | 20.93
N#CCCN(CC1CCOC1)S(=O)(=O)c1cccc(Cl)c1 (stereo not given) | -9.345
Cc1cc(C)nc(N2CCOC(C)(C(=O)N(C)C)C2)n1 (stereo not given) | 205.4
O=C(NCCCNc1ccccn1)NCC1CCS(=O)(=O)C1 (stereo not given) | 10.33
Cn1cc(N2C[C@@H]3CN(CC4CCOCC4)C[C@@H]3C2=O)cn1.O=C(O)C(F)(F)F | -5.316
COC(=O)CC1CCN(C(=O)c2ccc(C)cc2)CC1 | 100
CCS(=O)(=O)N1CCc2ncnc(C)c2CC1 | -1.649
CNC(=O)CCCNCc1c(C)nn(CC(C)C)c1N(C)C | 0.5097
Cc1c(NCC(C)(C)C)cccc1C(=O)N(C)Cc1ncnn1C | 4.357
Cc1cn(CC(=O)N(C)Cc2cccc3ncccc23)c(=O)[nH]c1=O | -19.07
O=C1N(CCCc2ccccc2)CCCC12CCN(C(CO)CO)C2 (stereo not given) | 4.777
C[C@@H]1CN(C(=O)CCCN2CCOCC2)C[C@@]1(O)C1CC1 | -18.09
Cc1ccc(CN2CCC3(CC2)CC(NC(=O)c2ccccn2)CO3)o1 (stereo not given) | -7.485
Cc1c(C(=O)O)sc2nc(C(F)(F)F)ccc12 | -2.496

Structure (SMILES) | Percent Effect [%]
Clc1cnccc1NCc1cccc(COC2CCOCC2)c1 | -32.94
Cc1noc(C)c1C(=O)NCC(c1ccc(F)cc1)N(C)C (stereo not given) | -4.601
Cc1nccc(N2CCC(Cc3cccc(C(=O)O)c3)CC2)n1 | 4.494
CC(C)Cc1cc(C(=O)NCC2CCN(c3ccccc3F)C2)on1 (stereo not given) | -10.11
CCn1cc(CN2CCC(N3CCC(O)CC3)CC2)cc1C#N | 0
CCC(Nc1ccc(CCN2CCCCC2)cc1)C(N)=O (stereo not given) | 104.3
CC(=O)N1CCCC1c1cncc(Oc2ccc(F)cc2)n1 (stereo not given) | 97.95
O=C1N(c2ccc(Br)cc2)Cc2n[nH]c(=O)n21 | -3.118
COc1ccc(C(=O)N2C[C@@H](C)[C@@](C)(O)C2)cc1N1CCOCC1 | -1.788
COc1cccc(N2Cc3nc(=O)[nH]n3C2=O)c1 | -15.51
CCCc1cc(CNC2CCN(c3nc(C)cc(C)n3)CC2)on1 | 99.03
O=C(O)c1c(Cl)ncn1-c1ccccc1 | 76.14
CCOc1ccc(C(=O)N2CCCCC2Cn2nc(C)cc2C)cn1 (stereo not given) | 118.2
CC(=O)N1CCCN(C(=O)NCCOc2ccc3c(c2)OCO3)CC1 | 96.11
O=C(COC1CCCCC1)Nc1ccn(Cc2ccccn2)n1 | -1.457
CSCC[C@H](N)C(=O)NCc1cc2n(n1)CCCN(C(=O)C1CCC1)C2 | 51.59
CC(NC(=O)NCc1cc[nH]n1)c1ccc2c(c1)CCC(=O)N2 (stereo not given) | -0.03999
COCCOc1ccc(NC(=O)N(CC2CCOC2)C2CC2)cn1 (stereo not given) | -6.429
Cc1cc(NC(=O)Cn2cc(C#N)c(=O)c3cc(Br)ccc32)no1 | -1.057
O=C(O)C(F)(F)F.O=C1CC2(CCN(CCO)C2)CN1c1cccc(F)c1 (stereo not given) | 6.062
Cc1ccc(C2(O)CCN(C(=O)Cn3cc(C)c(=O)[nH]c3=O)CC2)nc1 | 116.3
Cc1nc2sccn2c1CNc1cc(C(=O)O)ccc1F | -0.08043
CCc1nnc2n1CCN(C(=O)c1ccccc1OCC1CC1)C2 | -2.361
CCS(=O)(=O)c1ncc(CN2CCN(C)CC2)n1CCc1ccccc1 | 2.419
Cc1ncsc1C(=O)N1CCCC1c1c(C)nn(C)c1Cl (stereo not given) | 100
CS(=O)(=O)CCC(=O)N1C[C@@H]2CC[C@H](C1)N(Cc1ccccn1)C2=O | 13.71
Cc1cc(C(=O)N2CCN(c3nc4ccccc4s3)CC2)no1 | 133.9

Structure (SMILES) | Percent Effect [%]
Cc1cc(C)n(CC2CCCN2C(=O)c2ccc(NC3CC3)nc2)n1 (stereo not given) | 104.7
Cc1ccccc1CSc1nc(N)cc(N2CCOCC(CO)C2)n1 (stereo not given) | 4.884
Cc1ncsc1C(=O)N(C)Cc1ccc(Br)o1 | 23.63
O=C(NC1CCCC1)NC1CCc2[nH]c(=O)ccc2C1 (stereo not given) | 2.289
COc1ccc(C(=O)C2CCCN(c3cc(OC)ncn3)C2)c(C)c1 (stereo not given) | -87.76
Cc1cc2c(c(-c3c[nH]c(C)n3)c1)OC(CN)C2 (stereo not given) | 10.27
CCc1nc(CN2CCCN(C(=O)c3cccn3C)CC2)cs1 | -9.878
O=C(O)C(F)(F)F.O=C(c1ccco1)N1CCCC2(CN(Cc3ccc(F)cc3)CCO2)C1 (stereo not given) | -3.961
O=C(CCN1C(=O)CCC1=O)Nc1cnn(-c2ccccc2Cl)c1 | -6.016
CCN(CC)C(=O)c1cc(C2CCCN2C)ccn1.O=CO (stereo not given) | -4.853
CNC(=O)CN1CC[C@H]2CN(C(=O)c3ccccc3F)C[C@H]2C1.O=C(O)C(F)(F)F | 86.74
CC(C)N1CCCn2nc(C(=O)NCc3ccccc3F)cc2C1 | -19.91
CCOCC(=O)NCC1CCN(Cc2ccsc2)CC1 | 164
CC(C)(C)c1ncc(C(=O)NCCn2ccnc2)s1 | -7.496
CCCc1ncc(C(=O)N2CCOC(c3nc(C)n[nH]3)C2)s1 (stereo not given) | 1.166
O=C1CCc2cc(S(=O)(=O)NCc3cc4n(n3)CCCNC4)ccc2N1 | -2.764
COc1nn(C)cc1C(=O)NCC(OC)c1ccccc1C (stereo not given) | 0.6487
C/C(=C\c1ccccc1)CN1CCCC(c2nnc3n2CCNCC3)C1.Cl (stereo not given) | 87.16
O=S(=O)(CCc1ccccc1)Nc1cc(Cl)ccn1 | -16.02
O=C(NCC(O)c1cccs1)c1ccco1 (stereo not given) | -9.342
COCCN(C)C[C@@H]1CN(C(=O)c2ccoc2)C[C@@H]1CO | -5.57
COC(=O)c1cccc(CN(C)Cc2ncnn2C)c1C#N | -234
CN(C)C(=O)N1CCc2ccc(=O)[nH]c2CC1 | -8.1
Cn1cc(C(=O)N2CCC(c3ncc[nH]3)CC2)cn1 | 106
Cc1ncsc1C(=O)N1CCC(Nc2cccnn2)CC1 | -12.54
CC(C)(C)Cc1nnc(NCc2ccsc2)o1 | -6.79
COc1c(C)cnc(CN(C)C(=O)c2ccc(C3CCCO3)s2)c1C (stereo not given) | -4.342

Structure (SMILES) | Percent Effect [%]
Cc1ccsc1C(=O)NC(C)c1ccc2c(c1)CCC(=O)N2 (stereo not given) | -2.921
Cc1ccc(CN(CCCN(C)C)Cc2cnc(N(C)C)nc2)o1.O=C(O)CC(O)(CC(=O)O)C(=O)O | 115.6
Cn1c(C(=O)NCC2(N)CCCC2)cc2ccccc21 | 105.3
CN(C)C(=O)Cc1nc(CN2CCCC2Cn2cncn2)cs1 (stereo not given) | -5.183
CCCOc1cc(C)ccc1NC(=O)NCCC(=O)N(C)C | -7.738
Cc1ccc(OCC(=O)Nc2ncccc2OC(F)F)cc1 | -8.184
CN(CC(=O)NC(C)(C#N)C1CC1)Cc1nnc(C2CC2)n1C (stereo not given) | -18.04
CC(C)CC(C)NC1CCN(c2ccc(-c3cscn3)cc2)CC1 (stereo not given) | 3.924
CCn1[nH]c(C)c2c(C(F)(F)C(F)(F)F)cc(=O)nc1-2 | -26.97
CSc1nnc(CC2CCN(C(=O)CCc3cccnc3)CC2)n1C | -9.622
COc1ccccc1C(=O)Nc1c(F)c(C(=O)NC2CCCC2)nn1C | 102.6
O=C(Cc1cc(-c2ccc3c(c2)OCCO3)on1)NCc1ccccn1 | 5.76
Cc1cc(N2CCN(C(=O)[C@@H]3C[C@@H]4C=C[C@H]3C4)CC2)nc2ccccc12 | 54.26
CN(C)c1ccccc1C(=O)N1CCCC(c2cccc(C(=O)O)c2)C1 (stereo not given) | 94.85
O=C(NCCCOCC1CCCO1)c1cccnc1N1CCCC1 (stereo not given) | -6.483
CC(C)n1cc(CN2CCCN(C(=O)c3cccnc3O)CC2)cn1 | -1.686
CCN(C)C[C@H]1CC[C@@H](Cc2ccc3c(cnn3C)c2)O1 | -8.878
O=C(NS(=O)(=O)c1cccc(C(F)(F)F)c1)c1cscn1 | 5.239
CCS(=O)(=O)N1CCc2ccc(NC(=O)NCCc3ccccc3)cc21 | 122.4
CN1[C@H](Cn2cccn2)C[C@@H]2CN(Cc3cccs3)CC[C@@H]21.O=C(O)C(F)(F)F.O=C(O)C(F)(F)F.O=C(O)C(F)(F)F | 118
Cn1cc(N2CC3(CCN(CC4CCOCC4)CC3)OCC2=O)cn1.O=C(O)C(F)(F)F | -12.75
CC(C)(C)c1ncc(C(=O)NCCNC(=O)c2ccc(O)cc2)s1 | 102.8
CN(C)C(=O)C1CN(Cc2c[nH]cn2)CCN(C2CCOCC2)C1 (stereo not given) | -9.527
O=C1NCCCc2c1oc1ccc(O)c(CN3CCOCC3)c21 | 142.2
